A short description of experiment [1]: qHTS RealTime-Glo MT Cell Viability Assay in HepG2 cells - 24 hour (AID 1224867). Note: nearly all actives have a fitted effect of over 50% in size. The procedure, abridged: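 Compound treatment began 5 h after plating HepG2 cells (600/well) with NanoLuc luciferase and prosubstrate. Plates stayed at 37 C for 40 h; luminescence was captured at six time points, 0 h through 40 h.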
A general note: Quantitative high-throughput screening tests each substance at several concentrations.

Experiment [2] can be described thus: qHTS RealTime-Glo MT Cell Viability Assay in HEK293 cells - 32 hour (AID 1224868). Note: nearly all actives have a fitted effect of over 50% in size. Note: potency is the fitted concentration of half-maximal effect. The method, boiled down:
(§1)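 Quantitative high-throughput screen of the Tox21 10K library in HEK293: cells and RealTime-Glo reagents plated together, compound added at 5 h, luminescence monitored through 40 h at 37 C.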

Experiment [3] is described as follows: A CellTox Green Cytotoxicity Assay to monitor cytotoxicity in HEK293 cells - 0 hour (AID 1224869). Note: nearly all actives have a fitted effect of over 50% in size. The procedure, abridged: (§2)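 HEK293 cells premixed with CellTox Green dye were seeded at 600 cells/well and left 5 h at 37 C/5% CO2 before pin transfer of 23 nL compound in DMSO. Fluorescence from dye bound to dead-cell DNA was read during 40 h treatment.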
The nature of experiment [4]: qHTS RealTime-Glo MT Cell Viability Assay in HepG2 cells - 40 hour (AID 1224870). Note: nearly all actives have a fitted effect of over 50% in size. The procedure, abridged: (§3)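 HepG2 cells (600/well) mixed with RealTime-Glo MT reagent, settled 5 h at 37 C/5% CO2 before compound addition. Nonlytic NanoLuc luminescence from viable-cell prosubstrate reduction read repeatedly during 40 h treatment at 37 C.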
A short description of experiment [5]: A CellTox Green Cytotoxicity Assay to monitor cytotoxicity in HEK293 cells - 40 hour (AID 1224871). Note: nearly all actives have a fitted effect of over 45% in size. The procedure, abridged:
as §2

Experiment [6] can be described thus: qHTS RealTime-Glo MT Cell Viability Assay in HEK293 cells - 16 hour (AID 1224872). Note: nearly all actives have a fitted effect of over 50% in size. Note: potency is the fitted concentration of half-maximal effect. The method, boiled down:
as §1

The nature of experiment [7]: qHTS RealTime-Glo MT Cell Viability Assay in HepG2 cells - 8 hour (AID 1224873). Note: nearly all actives have a fitted effect of over 55% in size. The procedure, abridged: as §3
Experiment [8] is described as follows: qHTS RealTime-Glo MT Cell Viability Assay in HEK293 cells - 40 hour (AID 1224874). Note: nearly all actives have a fitted effect of over 50% in size. Note: potency is the fitted concentration of half-maximal effect. As to conditions: RealTime-Glo luminescence; max response: stronger effect = lower value. The procedure, abridged: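 HEK293 cells mixed with RealTime-Glo reagents (NanoLuc plus cell-permeant prosubstrate) at 600 cells/well, preincubated 5 h at 37 C/5% CO2, then given 23 nL compound in DMSO. Nonlytic luminescence from viable cells was read at 0, 8, 16, 24, 32 and 40 h.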

The nature of experiment [9]: A CellTox Green Cytotoxicity Assay to monitor cytotoxicity in HEK293 cells - 24 hour (AID 1224875). Note: series mostly up to about 77 µM; nearly all actives have a fitted effect of over 45% in size. The procedure, abridged: as §2

Molecules are shown by their SMILES. Where “and” joins values, the source holds several entries; their conditions need not be identical. Equal values may be shown once. Unmarked numbers belong to inactive results. Inconclusive results are not listed. Calls of active or inactive are those of the source. Calls come from the whole dose curve; as a rule, active = well fitted curve in the direction sought with a large enough effect in the repeat runs; inconclusive = weak or mixed curves; inactive = no such curve, though single readings can be large; an effect the other way counts as inactive or inconclusive.
% is set by controls: 0 for no effect and ±100 for the full control effect.

Turning to `COc1cc(Cc2cnc(N)nc2N)cc(OC)c1OC`, the compound was called inactive in [1], in experiment [3], in experiment [4] and in experiment [7]. The Potency entry in experiment [2], in [5], in experiment [6] and in experiment [9] was “inactive” throughout. Also, the max response in [8] was -23% and -15.6%.
Regarding `CC1=CC(=O)NS(=O)(=O)O1`, the compound was called inactive in experiment [1], in [3], in [4] and in experiment [7]. Besides, the Potency result in experiment [2], in experiment [5], in experiment [6] and in experiment [9] was “inactive” in each case. Besides, the max response in experiment [8] was -28.6% and 3.78%.
In the case of `C[C@H]1C[C@H]2[C@@H]3CCC4=CC(=O)C=C[C@]4(C)[C@@]3(F)[C@@H](O)C[C@]2(C)[C@@]1(O)C(=O)CO`, the call in experiment [1], in experiment [3], in [4] and in experiment [7] was inactive. In addition, the Potency entry in experiment [2], in experiment [5], in experiment [6] and in [9] was “inactive” in each case. Besides, the max response in experiment [8] was -12.6% and 0.279%.
As to `O=C(O)[C@H](O)[C@@H](O)[C@H](O)[C@H](O)CO`, the compound was called inactive in experiment [1], in [4] and in experiment [7]. For the same compound, the Potency entry in experiment [2] and in experiment [6] was “inactive” throughout. For the same compound, the max response in experiment [8] was -0.628% and 0.139%.
On to `FC(F)(F)c1ccc(Cl)c(Cl)c1`, for which the compound was classed as inactive in experiment [1], in experiment [3], in [4] and in experiment [7]. Besides, the Potency entry in [2], in [5], in experiment [6] and in experiment [9] was “inactive” in each case. For the same compound, the max response in [8] is 1.14% and 2.54%.
Turning to `CCCCOC(=O)COc1ccc(Cl)cc1Cl`, the outcome in experiment [1], in experiment [3], in [4] and in experiment [7] was inactive. Moreover, the Potency entry in experiment [2], in experiment [5], in experiment [6] and in experiment [9] was “inactive” in each case. Also, the max response in [8] was -3.14% and 1.1%.
For the compound `O=C(O)c1cc(O)c(O)c(O)c1`, the outcome in experiment [1], in experiment [3], in experiment [4] and in experiment [7] was inactive. Moreover, the Potency result in [2], in experiment [5], in experiment [6] and in experiment [9] was “inactive” in each case. The max response in experiment [8] was -26.7% and 2.18%.
`C#CCN(C)Cc1ccccc1`: the call in experiment [1], in experiment [3], in [4] and in experiment [7] was inactive. In addition, the Potency result in [2], in experiment [5], in experiment [6] and in [9] was “inactive” each time. In [8], the max response was -0.876% and -0.317%.
Regarding `Cc1cc(C)c(C)cc1C`, the call in experiment [1], in experiment [3], in [4] and in experiment [7] was inactive. For the same compound, the Potency result in [2], in [5], in experiment [6] and in experiment [9] was “inactive” throughout. In experiment [8], the max response is 0.583% and -29%.
With `CCCSc1ccc2nc(NC(=O)OC)[nH]c2c1`, the compound was classed as inactive in [1], in experiment [3], in experiment [4] and in [7]. Further, the Potency entry in [5], in [6] and in experiment [9] was “inactive” in each case.
Take `CC1CCC(C(C)C)C(O)C1` (stereo not given): the compound was called inactive in experiment [1], in [3], in [4] and in experiment [7]. The Potency entry in [2], in experiment [5], in [6] and in [9] was “inactive” throughout. Further, the max response in [8] is -2.01% and 1.75%.
Take `CC(=O)c1ccccc1`: the call in [1], in [3], in [4] and in experiment [7] was inactive. The Potency entry in experiment [2], in experiment [5], in [6] and in [9] was “inactive” in each case. In [8], the max response is 0.254% and 9.46%.
Turning to `CCCCN(CCCC)CCCC`, the call in experiment [1], in experiment [3], in experiment [4] and in [7] was inactive. Besides, the Potency entry in experiment [2], in experiment [5], in [6] and in experiment [9] was “inactive” throughout. For the same compound, the max response in experiment [8] was 6% and 4.07%.
As for `C=CCNC(N)=S`, the result in experiment [1], in experiment [3], in experiment [4] and in experiment [7] was inactive. The Potency result in experiment [2], in [5], in experiment [6] and in experiment [9] was “inactive” each time. Further, the max response in experiment [8] was -13.5% and 2.87%.
`CCc1ccc(CCOc2ccc(CC3SC(=O)NC3=O)cc2)nc1` (stereo not given): the compound was classed as inactive in experiment [1], in experiment [3], in experiment [4] and in experiment [7]. Besides, the Potency entry in experiment [2], in [5] and in experiment [9] was “inactive” in each case. Further, the max response in experiment [8] was -19%.
Turning to `C=C(C)C(=O)Nc1ccc(Cl)c(Cl)c1`, the compound was called inactive in experiment [1], in [3], in experiment [4] and in experiment [7]. In addition, the Potency is 19.7 µM (active) and 21.8 µM (active) in experiment [2]; 22.1 µM (active) and 21.8 µM (active) in experiment [6]; 19.7 µM (active) and 24.4 µM (active) in [8]. The Potency entry in experiment [5] and in experiment [9] was “inactive” throughout.
With `COc1ccc(NC(C)=O)cc1N`, the call in experiment [1], in experiment [3], in [4] and in experiment [7] was inactive. In addition, the Potency entry in experiment [2], in experiment [5], in [6] and in experiment [9] was “inactive” throughout. In experiment [8], the max response is 6.82% and 6.45%.
With `O=S(=O)(O)c1ccc2ccccc2c1`, the compound was classed as inactive in experiment [1], in experiment [3], in experiment [4] and in experiment [7]. The Potency result in [2], in [5], in experiment [6] and in [9] was “inactive” throughout. Besides, the max response in experiment [8] is 19.4% and -5.62%.
Take `CCCCCCCCCCCCOCCO`: the outcome in [1], in experiment [3], in experiment [4] and in experiment [7] was inactive. Further, the Potency entry in experiment [2], in experiment [5], in [6] and in experiment [9] was “inactive” each time. Further, the max response in experiment [8] was -14.2% and -3.69%.
With `O=C(O)c1cc(C(=O)O)cc(S(=O)(=O)O)c1`, the result in experiment [1], in experiment [3], in experiment [4] and in [7] was inactive. For the same compound, the Potency result in [2], in [5], in experiment [6] and in [9] was “inactive” in each case. Moreover, in experiment [8], the max response is -1.84% and 1.2%.
As to `c1ccc(OCCOc2ccccc2)cc1`, the result in experiment [1], in [3], in [4] and in experiment [7] was inactive. For the same compound, the Potency result in [2], in [5], in experiment [6] and in experiment [9] was “inactive” in each case. In addition, in experiment [8], the max response is -0.0252% and -0.384%.
In the case of `CC(C)(C)[C@@H](O)[C@@H](Cc1ccc(Cl)cc1)n1cncn1`, the compound was called inactive in experiment [1], in [3], in experiment [4] and in experiment [7]. Moreover, the Potency entry in experiment [5], in experiment [6] and in experiment [9] was “inactive” in each case.

The values are drawn from PubChem BioAssay (Tox21).
